# Screening data: PubChem BioAssay, Small Molecule Screening Facility, UW Madison
# The full list was thinned out, with hits kept by preference.
# RMI-FANCM inh – disruptors of RMI1/RMI2 association with MM2 peptide – biochemical, fluorescence polarization, human, primary screen; RMI core complex (RMI1/RMI2) binding to FANCM MM2 peptide, human; RMI core complex with F-MM2 peptide; hits give low values; FP signal (polarization) at 33 µM; actives 0.58% (n = 70,000); AID 1159607, 2016; in the data active = FP signal below about 40
# * marks the source's active call; other numbers are inactive results.
SMILES,RMI-FANCM inh
O=C(Nc1cccc(Cl)c1)c1ccc(Br)o1,64
O=C(Nc1ccccc1Cl)C(=O)NC1CCCCCC1,54
Cc1ccc(-n2ncc(C#N)c2N)c(C)c1,56
Fc1ccc(NC(=S)N2N=C3c4ccccc4CCC3C2c2ccccc2Cl)cc1 (centres undefined),62
Cc1ccc(S(=O)(=O)N=c2sc3cccc(C)c3n2C)cc1,55
Cc1nn(-c2ccccc2)c(N2CCCCC2)c1/C=N\Nc1nc2ccccc2s1,8*
CS(=O)(=O)Nc1ccc(-c2nc3ccccc3[nH]2)cc1,53
N#C/C(=C\c1ccc(C#N)cc1)c1nc2ccccc2s1,71
Cc1occc1-c1nc2s/c(=C\c3ccc(-c4cccc(C(F)(F)F)c4)o3)c(=O)n2n1,16*
Cc1noc(-c2cccs2)c1C(=O)NN,52
Cc1ccccc1Cn1cnc2c(cnn2CCNC(=O)Cc2ccccc2)c1=O,66
CCOC(=O)N1CCc2c(sc(NC(=O)CS(=O)(=O)c3ccccc3)c2C#N)C1,65
O=C(CSc1ncnc2sc3c(c12)CCCC3)Nc1ccc(-c2nc3ccccc3s2)cc1,77
CCOC(=O)CC(=O)CSc1ccc2nnc(-c3cccs3)n2n1,59
C/C(=N/O)C(C)(C)Nc1ccc(Cl)cc1,55
Oc1ccccc1C=Nc1ccccc1SCc1csc(-c2ccc(Cl)cc2)n1,50
Cc1csc(NC(=O)CCCSc2ccc(NC(=O)C3CC3)nn2)n1,72
CC(C)N1CCc2c(sc(NC(=O)c3ccnn3C)c2-c2nc3ccccc3s2)C1,-7*
C(=C\c1ccccc1)/CN1CCN(C(c2ccccc2)c2ccccc2)CC1,54
Cc1cc(SCc2ccc(C#N)cc2)nc(SCc2ccc(C#N)cc2)n1,65
O=C(c1ccc2c(c1)OCCO2)N1CCCCC1,-20*
Cc1cc(S(=O)(=O)NCCn2ncccc2=O)ccc1F,69
COC(=O)N1CCc2c(sc(NC(=O)c3ccc4ncsc4c3)c2C(N)=O)C1,75
Cc1ccc(C)c(S(=O)(=O)N2C(=S)NC(=O)C2Cc2ccccc2)c1 (centres undefined),75
C#CCn1c(=NC(=O)c2ccc(C)c(C)c2)sc2cccc(OCC)c21,91
SMILES,RMI-FANCM inh
CSc1nnc(SC)n1N=C(N)c1cccc(C(F)(F)F)c1,58
CC(C)CNC(=O)CC1NCCNC1=O (centres undefined),58
O=S(=O)(CN=C(NC(=S)Nc1ccccc1)c1ccccc1)c1ccc2ccccc2c1,60
COCCNC(=O)C(=O)NCCN1CCN(c2ccc(F)cc2)CC1,65
Oc1c(Cl)cc(Cl)cc1C=Nc1ccc2c(c1)COCO2,37*
COC(=O)Cn1c(=NC(=O)c2ccc(Br)s2)sc2cc(F)ccc21,65
O=C(Nc1cccc2c1CCCC2)c1cnc2n(c1=O)CCS2,64
O=C(Nc1sc2ccccc2c(=O)c1-c1cccs1)c1ccc([N+](=O)[O-])cc1,-19*
CC(=O)ON1C(=O)c2cccc3cccc(c23)C1=O,52
Cc1cc(NC(=O)c2ccc([N+](=O)[O-])c(C)c2)ccc1N1CCCC1=O,55
CCN1CCC[C@H]1CNC(=O)c1c(OC)ccc(Br)c1OC,59
CCN1CCCc2cc(CCNC(=O)c3ccc(Br)o3)ccc21,48
Cc1ccc(-c2csc(NC(=O)c3nc4ccccc4s3)n2)cc1,130
CCOC(=O)C1=C(N)CC(C(=O)OCC)=C(N)C1,16*
CCOC(=O)c1c(C)oc2c1c1c(c3ccccc32)OCN(C2CCCCC2)C1,31*
COc1ccc(OC)c(S(=O)(=O)Nc2cc3c4c(c2)CCC(=O)N4CCC3)c1,52
Cc1c(C)c2c(c(C)c1O)CCC(C)(C(=O)O)O2 (centres undefined),1*
Cn1c(NC(=O)c2ccc([N+](=O)[O-])cc2)c(-c2cccs2)c(=O)c2ccccc21,59
Cc1c(C)c(C)c(C(=O)CCc2cccc(N=Cc3cc(Cl)cc(Cl)c3O)c2)c(C)c1C,40
Cc1ccc(/C=N\NC(=O)c2cc([N+](=O)[O-])cc([N+](=O)[O-])c2)cc1,61
